Measurements: article PMC6792352, “Limited Chemical Structural Diversity Found to Modulate Thyroid Hormone Receptor in the Tox21 Chemical Library” (Environmental Health Perspectives, 2019)
Structures can show the parent of a compound that is named as a salt. Over roughly 7,300 compounds, “AC50” has its median near 90,000 nM; the lowest 2% begin near 20,000 nM. This is one part of the list.

These molecules were tested on thyroid hormone receptor (endogenous TRα and TRβ). Settings: read-out: TR_LUC_GH3_Agonist_AC50, agonist mode, primary qHTS, 24 h.
Set-up: species or system GH3-TRE-Luc (rat pituitary); GH3-TRE-Luc luciferase reporter transactivation, agonist mode, qHTS; RXR ligands can also activate indirectly

Row | Compound | AC50 [nM]
1 | C[C@]12CC[C@H]3C(=CCc4cc(O)ccc43)[C@@H]1CCC2=O [Equilin] | 3410
2 | COc1ccc(OC)c(C(O)C(C)N)c1 (centres unmarked) [Methoxamine hydrochloride] | 32000
3 | Cc1cc(NC(=O)C(=O)O)cc(C)c1Oc1ccc(O)c2c1CCC2 [CP-634384] | 1.47
4 | CC1=C(/C=C/C(C)=C/C=C/C(C)=C/C(=O)O)C(C)(C)CCC1 [all trans-Retinoic acid] | 319
5 | CC1=C(/C=C/C(C)=C\C=C\C(C)=C\C(=O)O)C(C)(C)CCC1 [9-cis Retinoic acid] | 4180
6 | CC1=C(/C=C/C(C)=C/C=C/C(C)=C\C(=O)O)C(C)(C)CCC1 [13-cis Retinoic acid] | 133
7 | NCC(=O)CCC(=O)O [Aminolevulinic acid hydrochloride] | 28700
8 | CC(C)(C)CC(C)(C)c1ccc(O)c(Cc2ccc(Cl)cc2Cl)c1 [Clofoctol] | 1370
9 | O=C(O)Cc1cc(I)c(Oc2cc(I)c(O)c(I)c2)c(I)c1 [Tetrac, 3,3ʹ,5,5ʹ-tetraiodothyroacetic acid] | 0.927
10 | N[C@@H](Cc1cc(I)c(Oc2cc(I)c(O)c(I)c2)c(I)c1)C(=O)O [Levothyroxine] | 7.89
11 | C[C@H](CCC(=O)NCC(=O)O)[C@H]1CC[C@H]2[C@@H]3[C@H](O)C[C@@H]4C[C@H](O)CC[C@]4(C)[C@H]3C[C@H](O)[C@]12C [glycocholic acid] | 51800
